# Of roughly 8,800 targets only a part is listed; those with a hit were picked by preference. About 0.5% of all pairs of compound and target were hits. A number with no mark means an inactive call.
# Legend:
# Assay in all cases: log2 fold change, soluble protein after heating vs DMSO (PISA); higher = thermal stabilisation; K562 lysate, 10 uM; active = over 0.2 and 3.5 SD of the protein, either way, in both replicates (recomputed)
# [1] = compound: CS(=O)(=O)CCNCc1ccc(-c2ccc3ncnc(Nc4ccc(OCc5cccc(F)c5)c(Cl)c4)c3c2)o1 [lapatinib]
# Method in brief: (§1)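 K562 pellets were dounce-homogenised in PBS pH 7.4 containing 1 mM MgCl2, and the crude extract, at 1 mg/mL protein, was exposed to 10 μM compound for 30 min. Aliquots were heated for 3 min across 48°C-58°C, pooled, brought to 0.5% NP-40 at 4°C and spun at 21,000xg for 90 min, with the supernatant taken as soluble protein. TMTpro 16plex LC-MS/MS with equalised channel sums quantified that protein. Values are log-two fold changes in thermal stability relative to solvent controls, taken from duplicates.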
# [2] = compound: CS(=O)(=O)N1CCN(Cc2cc3nc(-c4cccc5[nH]ncc45)nc(N4CCOCC4)c3s2)CC1 [pictilisib]
# Method in brief: as §1
# [3] = compound: C[C@@H](Oc1cc(-c2cnn(C3CCNCC3)c2)cnc1N)c1c(Cl)ccc(F)c1Cl [crizotinib]
# Method in brief: as §1
# [4] = compound: C[C@H](C1=CC=C(C=C1)C(=O)NC2=C3C=CNC3=NC=C2)N
# Method in brief: as §1
# [5] = compound: C[C@H](Nc1ncnc2nc[nH]c12)c1cc2cccc(Cl)c2c(=O)n1-c1ccccc1 [duvelisib]
# Method in brief: as §1
# [6] = compound: Cc1cc(Nc2cc(CN3CCOCC3)c3nc(C)c(Cc4ccc(Cl)cc4F)n3n2)n[nH]1 [gandotinib]
# Method in brief: as §1
# [7] = compound: Cc1cc(Nc2cc(N3CCN(C)CC3)nc(Sc3ccc(NC(=O)C4CC4)cc3)n2)n[nH]1 [tozasertib]
# Method in brief: as §1
# [8] = compound: Cc1ccc(-n2nc(C(C)(C)C)cc2NC(=O)Nc2ccc(OCCN3CCOCC3)c3ccccc23)cc1 [doramapimod]
# Method in brief: as §1
# [9] = compound: Cc1ccc(NC(=O)c2ccc(CN3CC[C@H](N(C)C)C3)c(C(F)(F)F)c2)cc1Nc1nccc(-c2cncnc2)n1 [bafetinib]
# Method in brief: as §1
# [10] = compound: Cc1cccc(CC(=O)N2CCc3c2ccc(-c2cn(C)c4ncnc(N)c24)c3F)n1
# Method in brief: as §1
# [11] = compound: Cc1cn(-c2cc(NC(=O)c3ccc(C)c(Nc4nccc(-c5cccnc5)n4)c3)cc(C(F)(F)F)c2)cn1 [nilotinib]
# Method in brief: as §1
# [12] = compound: Cc1nc(Nc2n[nH]c3c2CN(C(=O)N[C@H](CN(C)C)c2ccccc2)C3(C)C)c2sccc2n1
# Method in brief: as §1
# [13] = compound: Cc1nc(Nc2ncc(C(=O)Nc3c(C)cccc3Cl)s2)cc(N2CCN(CCO)CC2)n1 [dasatinib]
# Method in brief: as §1
# [14] = compound: Cc1ncc(-c2ccnc(Nc3ccc(S(C)(=O)=O)cc3)n2)n1C(C)C
# Method in brief: as §1
# [15] = compound: Cn1cc(-c2ccc3c(c2)CCN3C(=O)Cc2cccc(C(F)(F)F)c2)c2c(N)ncnc21
# Method in brief: as §1
# [16] = compound: Cn1cc(CNCC2CCN(c3ncc(C(=O)NO)cn3)CC2)c2ccccc21 [quisinostat]
# Method in brief: as §1
# [17] = compound: Cn1cncc1[C@@](N)(c1ccc(Cl)cc1)c1ccc2c(c1)c(-c1cccc(Cl)c1)cc(=O)n2C [tipifarnib]
# Method in brief: as §1
# [18] = compound: NC(=O)Nc1cc(-c2cccc(F)c2)sc1C(=O)N[C@H]1CCCNC1
# Method in brief: as §1
# [19] = compound: NC(=O)c1cnc(N[C@@H]2CCCC[C@@H]2N)nc1Nc1cccc(-n2nccn2)c1
# Method in brief: as §1
# [20] = compound: NC1(c2ccc(-c3nc4ccn5c(=O)[nH]nc5c4cc3-c3ccccc3)cc2)CCC1
# Method in brief: as §1
# Sequence of UniProt Q9UJZ1 (Q9UJZ1 whole entry, looked up): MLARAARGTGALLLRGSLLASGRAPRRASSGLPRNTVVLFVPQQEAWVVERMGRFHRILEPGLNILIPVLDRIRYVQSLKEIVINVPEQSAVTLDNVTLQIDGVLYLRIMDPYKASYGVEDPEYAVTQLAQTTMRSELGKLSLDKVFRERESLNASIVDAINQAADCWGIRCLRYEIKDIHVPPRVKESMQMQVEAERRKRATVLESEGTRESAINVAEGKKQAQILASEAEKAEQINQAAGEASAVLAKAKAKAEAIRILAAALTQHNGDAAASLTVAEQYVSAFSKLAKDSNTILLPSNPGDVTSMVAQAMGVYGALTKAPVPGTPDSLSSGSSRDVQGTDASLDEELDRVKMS
# Sequence of UniProt Q9H4L7 (Q9H4L7 whole entry, looked up): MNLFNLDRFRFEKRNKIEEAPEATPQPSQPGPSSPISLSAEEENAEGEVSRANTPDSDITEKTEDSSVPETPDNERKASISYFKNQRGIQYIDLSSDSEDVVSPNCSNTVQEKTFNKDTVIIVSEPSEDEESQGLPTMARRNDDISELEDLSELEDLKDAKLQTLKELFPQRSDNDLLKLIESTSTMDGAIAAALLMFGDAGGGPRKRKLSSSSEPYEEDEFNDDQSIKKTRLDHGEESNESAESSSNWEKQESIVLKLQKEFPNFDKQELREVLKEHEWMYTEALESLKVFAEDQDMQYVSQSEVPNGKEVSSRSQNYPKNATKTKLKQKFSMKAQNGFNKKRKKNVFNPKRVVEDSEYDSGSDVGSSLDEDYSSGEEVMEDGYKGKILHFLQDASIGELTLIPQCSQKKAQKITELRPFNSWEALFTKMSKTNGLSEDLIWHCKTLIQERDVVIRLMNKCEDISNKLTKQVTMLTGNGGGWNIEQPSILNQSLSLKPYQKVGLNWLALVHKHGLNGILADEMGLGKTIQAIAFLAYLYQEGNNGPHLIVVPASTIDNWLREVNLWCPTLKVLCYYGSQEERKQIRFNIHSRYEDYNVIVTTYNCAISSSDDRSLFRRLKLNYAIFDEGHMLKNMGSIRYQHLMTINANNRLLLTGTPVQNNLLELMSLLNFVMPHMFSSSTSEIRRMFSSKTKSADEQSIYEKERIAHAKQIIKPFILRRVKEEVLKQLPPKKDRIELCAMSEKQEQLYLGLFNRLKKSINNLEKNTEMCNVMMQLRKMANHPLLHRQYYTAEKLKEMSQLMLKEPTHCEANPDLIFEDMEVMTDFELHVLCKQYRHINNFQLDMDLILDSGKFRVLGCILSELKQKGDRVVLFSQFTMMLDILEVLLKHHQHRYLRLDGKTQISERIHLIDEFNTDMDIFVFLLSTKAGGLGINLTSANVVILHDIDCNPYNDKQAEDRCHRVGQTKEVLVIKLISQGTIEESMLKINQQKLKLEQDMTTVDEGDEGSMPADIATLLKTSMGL
# Sequence of UniProt Q96SB8 (Q96SB8 whole entry, looked up): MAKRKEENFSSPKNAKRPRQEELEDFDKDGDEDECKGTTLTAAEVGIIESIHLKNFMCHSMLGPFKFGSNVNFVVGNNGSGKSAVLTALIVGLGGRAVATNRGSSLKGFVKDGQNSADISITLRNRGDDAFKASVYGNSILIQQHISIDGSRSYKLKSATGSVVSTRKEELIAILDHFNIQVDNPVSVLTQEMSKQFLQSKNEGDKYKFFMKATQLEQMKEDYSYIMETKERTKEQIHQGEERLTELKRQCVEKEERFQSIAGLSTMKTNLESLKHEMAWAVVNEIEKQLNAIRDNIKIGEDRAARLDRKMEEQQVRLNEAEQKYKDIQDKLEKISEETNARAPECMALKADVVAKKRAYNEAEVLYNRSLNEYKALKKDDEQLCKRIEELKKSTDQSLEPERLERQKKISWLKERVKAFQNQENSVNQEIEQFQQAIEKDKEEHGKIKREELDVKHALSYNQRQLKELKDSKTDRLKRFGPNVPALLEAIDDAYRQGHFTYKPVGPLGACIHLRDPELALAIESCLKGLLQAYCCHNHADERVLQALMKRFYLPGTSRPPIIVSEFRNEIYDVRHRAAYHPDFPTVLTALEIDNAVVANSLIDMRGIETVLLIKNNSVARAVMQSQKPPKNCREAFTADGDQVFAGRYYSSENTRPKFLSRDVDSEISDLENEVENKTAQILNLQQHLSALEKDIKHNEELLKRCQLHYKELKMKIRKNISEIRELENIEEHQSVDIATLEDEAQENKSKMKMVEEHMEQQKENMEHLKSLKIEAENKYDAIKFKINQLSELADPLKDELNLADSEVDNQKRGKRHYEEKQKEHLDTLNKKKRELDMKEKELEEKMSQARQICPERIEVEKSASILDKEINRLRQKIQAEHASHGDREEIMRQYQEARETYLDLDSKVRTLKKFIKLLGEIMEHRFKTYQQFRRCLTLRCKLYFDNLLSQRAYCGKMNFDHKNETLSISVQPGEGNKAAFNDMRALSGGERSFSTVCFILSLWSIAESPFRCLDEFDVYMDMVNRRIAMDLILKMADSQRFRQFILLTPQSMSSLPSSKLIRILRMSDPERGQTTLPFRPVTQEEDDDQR
# Sequence of UniProt Q92540 (Q92540 whole entry, looked up): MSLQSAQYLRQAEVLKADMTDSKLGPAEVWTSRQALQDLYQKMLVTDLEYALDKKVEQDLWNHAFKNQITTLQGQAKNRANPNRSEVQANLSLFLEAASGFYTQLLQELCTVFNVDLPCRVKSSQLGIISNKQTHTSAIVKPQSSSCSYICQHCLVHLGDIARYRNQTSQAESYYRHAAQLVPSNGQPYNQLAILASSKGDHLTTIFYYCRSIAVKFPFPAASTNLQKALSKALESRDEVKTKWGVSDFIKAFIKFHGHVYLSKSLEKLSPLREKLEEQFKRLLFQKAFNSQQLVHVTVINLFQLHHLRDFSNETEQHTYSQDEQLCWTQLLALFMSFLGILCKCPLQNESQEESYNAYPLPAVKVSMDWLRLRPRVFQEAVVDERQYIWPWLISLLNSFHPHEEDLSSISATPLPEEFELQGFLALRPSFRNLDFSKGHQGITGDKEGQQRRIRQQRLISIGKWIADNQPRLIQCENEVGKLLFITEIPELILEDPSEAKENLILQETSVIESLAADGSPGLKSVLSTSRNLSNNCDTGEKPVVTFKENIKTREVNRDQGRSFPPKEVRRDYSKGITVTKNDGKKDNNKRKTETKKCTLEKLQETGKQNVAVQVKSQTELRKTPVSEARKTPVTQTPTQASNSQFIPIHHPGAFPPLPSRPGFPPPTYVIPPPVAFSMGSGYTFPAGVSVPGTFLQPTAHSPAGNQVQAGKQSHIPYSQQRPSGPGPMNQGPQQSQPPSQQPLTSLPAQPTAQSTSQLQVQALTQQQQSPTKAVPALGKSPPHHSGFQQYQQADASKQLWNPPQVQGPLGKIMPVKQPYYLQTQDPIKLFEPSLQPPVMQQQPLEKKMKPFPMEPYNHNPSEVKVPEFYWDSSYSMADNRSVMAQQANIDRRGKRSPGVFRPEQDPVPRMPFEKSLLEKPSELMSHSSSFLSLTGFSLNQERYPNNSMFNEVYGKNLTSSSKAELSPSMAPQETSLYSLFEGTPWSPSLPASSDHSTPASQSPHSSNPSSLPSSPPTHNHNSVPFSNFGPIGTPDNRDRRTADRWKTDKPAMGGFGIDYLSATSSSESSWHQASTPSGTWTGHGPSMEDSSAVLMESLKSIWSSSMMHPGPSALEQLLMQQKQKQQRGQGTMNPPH
# Sequence of UniProt Q99961 (Q99961 whole entry, looked up): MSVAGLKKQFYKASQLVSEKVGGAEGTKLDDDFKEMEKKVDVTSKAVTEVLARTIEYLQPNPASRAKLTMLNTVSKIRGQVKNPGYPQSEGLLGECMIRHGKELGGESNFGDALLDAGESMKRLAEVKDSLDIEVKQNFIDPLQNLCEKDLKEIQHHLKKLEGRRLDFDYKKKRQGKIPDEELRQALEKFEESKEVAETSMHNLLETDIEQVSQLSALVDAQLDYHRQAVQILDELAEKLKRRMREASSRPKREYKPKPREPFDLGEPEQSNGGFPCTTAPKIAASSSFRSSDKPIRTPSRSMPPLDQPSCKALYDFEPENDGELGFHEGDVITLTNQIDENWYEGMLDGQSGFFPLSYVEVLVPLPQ
# Sequence of UniProt Q7L8J4 (Q7L8J4 whole entry, looked up): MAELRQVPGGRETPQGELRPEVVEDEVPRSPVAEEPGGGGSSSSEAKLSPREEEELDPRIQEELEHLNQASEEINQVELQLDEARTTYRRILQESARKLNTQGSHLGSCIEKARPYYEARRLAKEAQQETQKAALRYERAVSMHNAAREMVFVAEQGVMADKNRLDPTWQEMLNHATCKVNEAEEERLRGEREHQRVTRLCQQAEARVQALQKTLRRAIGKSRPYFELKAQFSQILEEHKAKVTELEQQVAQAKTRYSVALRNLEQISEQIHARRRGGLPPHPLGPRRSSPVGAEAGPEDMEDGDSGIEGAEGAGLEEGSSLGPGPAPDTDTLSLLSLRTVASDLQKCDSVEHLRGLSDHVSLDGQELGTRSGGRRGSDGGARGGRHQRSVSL
# Sequence of UniProt Q8NHG7 (Q8NHG7 whole entry, looked up): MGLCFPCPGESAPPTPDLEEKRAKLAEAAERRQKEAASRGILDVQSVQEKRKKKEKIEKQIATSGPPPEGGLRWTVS
# Sequence of UniProt P05455 (P05455 whole entry, looked up): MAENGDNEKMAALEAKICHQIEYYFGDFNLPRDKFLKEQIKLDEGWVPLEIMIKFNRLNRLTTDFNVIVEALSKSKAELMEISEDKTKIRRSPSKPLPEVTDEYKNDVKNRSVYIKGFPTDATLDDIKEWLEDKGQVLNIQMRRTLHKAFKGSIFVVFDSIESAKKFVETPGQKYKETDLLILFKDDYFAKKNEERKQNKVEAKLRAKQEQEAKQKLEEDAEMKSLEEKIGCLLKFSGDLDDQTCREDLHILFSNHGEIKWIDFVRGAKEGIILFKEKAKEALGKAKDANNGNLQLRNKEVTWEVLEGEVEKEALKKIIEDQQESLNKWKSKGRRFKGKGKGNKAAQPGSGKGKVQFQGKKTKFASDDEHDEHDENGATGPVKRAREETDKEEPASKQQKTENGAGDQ
Target,log2 fold change [1],log2 fold change [2],log2 fold change [3],log2 fold change [4],log2 fold change [5],log2 fold change [6],log2 fold change [7],log2 fold change [8],log2 fold change [9],log2 fold change [10],log2 fold change [11],log2 fold change [12],log2 fold change [13],log2 fold change [14],log2 fold change [15],log2 fold change [16],log2 fold change [17],log2 fold change [18],log2 fold change [19],log2 fold change [20]
TADA3 (UniProt O75528),-0.005,0.009,0.017,-0.09,-0.002,0.143,0.066,0.006,-0.051,0.087,-0.022,-0.036,-0.014,-0.023,0.019,-0.037,-0.035,0.006,0.024,-0.044
SMN1 (UniProt Q16637),0.086,0.035,-0.183,-0.031,0.021,-0.056,0.049,0.022,0.036,0.158,0.012,0.019,-0.005,-0.023,0.05,-0.146,0,-0.001,0.047,0
SMARCAD1 isoform 2 (UniProt Q9H4L7),-0.005,-0.015,-0.073,-0.019,-0.013,-0.044,0.018,0.003,-0.045,0.008,-0.001,-0.008,-0.033,-0.005,-0.005,-0.054,-0.025,0.016,0.059,-0.007
STOML2 (UniProt Q9UJZ1),0.013,-0.021,0.028,0.089,0.035,0.015,0.012,-0.032,0.033,-0.023,-0.017,-0.01,0.004,0.017,-0.001,0.035,0.005,0.018,0.002,-0.003
SMC6 (UniProt Q96SB8),-0.051,-0.06,-0.026,-0.039,0.034,-0.002,0.004,-0.011,0.007,0.029,0.006,0,-0.021,-0.019,0.012,-0.012,-0.06,0.034,0.001,0.013
SVIP (UniProt Q8NHG7),0.005,-0.03,-0.037,0.027,-0.013,0.01,0.037,0.021,-0.008,0.032,-0.006,0,-0.066,0.089,-0.013,0.034,0.004,-0.095,-0.012,-0.004
STK11IP (UniProt Q8N1F8),0.022,0.012,-0.022,0.004,-0.052,-0.019,-0.014,0.037,-0.008,0.036,0.065,0.001,-0.053,-0.045,-0.016,-0.029,-0.033,-0.012,-0.014,0.037
SH3GL1 (UniProt Q99961),0.013,0.005,-0.017,0.028,0.023,0.009,0.013,0.025,-0.001,-0.063,-0.01,0.029,-0.024,0.01,-0.009,-0.046,0.015,0.004,0.006,0.033
SSB (UniProt P05455),-0.024,0.015,0.046,0.05,-0.01,-0.03,0.009,-0.032,0.017,-0.036,-0.013,-0.014,-0.008,0.006,-0.018,0.099,0.022,0.001,-0.013,0.012
SNCA (UniProt P37840),0.137,-0.014,0.127,-0.101,-0.005,0.456 (active),0.016,0.196,0.098,0.073,0.148,0.075,0.128,-0.032,0.019,-0.031,0.159,-0.112,-0.049,0
SRSF9 (UniProt Q13242),0.014,0.046,0.006,-0.019,0.011,-0.003,0.019,0.085,-0.028,0.053,0.02,0.01,-0.079,0.02,-0.005,0.008,0.047,-0.012,0.029,-0.002
SYNRG (UniProt Q9UMZ2),0.022,-0.016,0.016,0.043,-0.041,-0.037,0.024,-0.023,-0.032,-0.044,-0.007,0.012,0.009,0.036,0.001,0.021,-0.025,0.018,0.026,-0.079
STUB1 (UniProt Q9UNE7),-0.01,-0.012,-0.035,0.004,-0.01,-0.073,-0.006,0.019,-0.054,0.05,0.031,-0.027,-0.037,0.027,0.004,-0.06,-0.011,0.053,0.015,0.004
SH3BP5L (UniProt Q7L8J4),0.006,-0.004,-0.01,-0.05,0.001,0.031,0.098,-0.044,0.001,0.015,-0.056,0.037,-0.023,0.04,-0.025,0.007,-0.01,0.007,0.013,-0.033
SOAT1 (UniProt P35610),0.027,-0.004,-0.022,-0.079,-0.016,0.005,0.009,0.157,0.029,0.141,0.313 (active),-0.019,0.071,-0.065,-0.022,-0.12,0.072,-0.042,0.045,-0.013
SMG7 (UniProt Q92540),0.101,0.1,0.043,-0.035,0.026,-0.018,0.026,-0.257 (active),-0.008,0.022,0.001,-0.034,0.003,-0.058,0.03,0.062,-0.072,0.054,-0.067,0.04

# From the supplement of paper PMC10849652
